Laboratory results published in PubChem BioAssay (NCI).
Compounds without any hit were thinned out: in the full panel of roughly 83,000, 20% have a hit.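 How to read the values: 0–100, growth inhibition (40 = 60% inhibited); 0, no net growth; -100 to 0, cell death (-40 = 40% of starting cells died; -100 = all dead).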 The source made the active and inactive calls. How the source made its calls: active means growth percent below 10; inactive means the rest.

What was measured:
Assay in all cases: NCI-60 one-dose screen, 48 h (100 = growth as untreated, 0 = no growth, -100 = all killed)
Conditions in all cases: 10 µM unless noted
HCT-15 colon = test system: HCT-15 colon
HT29 colon = test system: HT29 colon
SNB-75 CNS = test system: SNB-75 CNS
SNB-19 CNS = test system: SNB-19 CNS
U251 CNS = test system: U251 CNS
PC-3 prostate = test system: PC-3 prostate
SK-MEL-5 melanoma = test system: SK-MEL-5 melanoma
UACC-62 melanoma = test system: UACC-62 melanoma
LOX IMVI melanoma = test system: LOX IMVI melanoma
SK-MEL-28 melanoma = test system: SK-MEL-28 melanoma
SN12C renal = test system: SN12C renal
UO-31 renal = test system: UO-31 renal
TK-10 renal = test system: TK-10 renal
ACHN renal = test system: ACHN renal
CAKI-1 renal = test system: CAKI-1 renal
A498 renal = test system: A498 renal
CCRF-CEM leukemia = test system: CCRF-CEM leukemia
MOLT-4 leukemia = test system: MOLT-4 leukemia

Measured: growth

CC(=O)Nc1nonc1-c1nc2ccccc2n1Cc1ccc(C(C)(C)C)cc1
inactive: HCT-15 colon 90.4% | HT29 colon 74.1% | SNB-75 CNS 50.2% | SNB-19 CNS 80.1% | U251 CNS 75.7% | PC-3 prostate 28.6% | SK-MEL-5 melanoma 79.9% | UACC-62 melanoma 81.6% | LOX IMVI melanoma 63% | SK-MEL-28 melanoma 101% | SN12C renal 82.2% | UO-31 renal 46.1% | TK-10 renal 95.5% | ACHN renal 82.1% | CAKI-1 renal 69% | CCRF-CEM leukemia 78.4% | MOLT-4 leukemia 51.7%
active: A498 renal -4.2%

Nc1nc(N)c2c(n1)NC(c1sc(Cl)nc1Cl)CC(c1ccccc1)=N2 (configuration not stated)
inactive: HCT-15 colon 27.9% | HT29 colon 12.6% | SNB-75 CNS 30.1% | SNB-19 CNS 61.7% | U251 CNS 33.3% | PC-3 prostate 59.5% | SK-MEL-5 melanoma 33.5% | UACC-62 melanoma 45.7% | LOX IMVI melanoma 41.5% | SK-MEL-28 melanoma 62.3% | SN12C renal 48.7% | UO-31 renal 46.6% | TK-10 renal 70.8% | ACHN renal 61.5% | CAKI-1 renal 44.8% | A498 renal 19.7% | CCRF-CEM leukemia 38.9% | MOLT-4 leukemia 26%

N#Cc1c(NN)n(C2OC(CO)C(O)C2O)c2ncnc(N)c12 (configuration not stated)
active: HCT-15 colon 3.17% | HT29 colon 4.15% | PC-3 prostate 6.48% | SK-MEL-5 melanoma -67.5% | UACC-62 melanoma -39.3% | LOX IMVI melanoma -4.81% | SK-MEL-28 melanoma -15.1% | UO-31 renal -23.5% | ACHN renal 7.45% | A498 renal -17.8% | CCRF-CEM leukemia -22.3%
inactive: SNB-75 CNS 35.2% | SNB-19 CNS 54.7% | U251 CNS 34.5% | SN12C renal 16.1% | TK-10 renal 11.2%

C=C1NC(=O)C(C(C)CC)NC(=O)C2CSCC(NC(=O)CCC(=O)O)C(=O)NC(Cc3ccccc3)C(=O)NC(C)C(=O)NC(CC(C)CC)C(=O)NC(C(=O)NC(Cc3ccccc3)C(=O)N3CCCC3C(=O)N2)C(C)OC(=O)C(CO)NC(=O)C(C(O)COC)N(C)C(=O)C(C(C)C)NC(=O)C(CC(C)CC)NC1=O (configuration not stated)
active: HT29 colon 4.74% [6 µM] | SK-MEL-5 melanoma -44.8% [6 µM] | A498 renal -11.8% [6 µM]
inactive: HCT-15 colon 15.8% [6 µM] | SNB-75 CNS 11.4% [6 µM] | SNB-19 CNS 21.3% [6 µM] | U251 CNS 11.2% [6 µM] | PC-3 prostate 22.1% [6 µM] | UACC-62 melanoma 39.8% [6 µM] | LOX IMVI melanoma 15.1% [6 µM] | SK-MEL-28 melanoma 60.2% [6 µM] | SN12C renal 31.4% [6 µM] | UO-31 renal 57.4% [6 µM] | TK-10 renal 60.2% [6 µM] | ACHN renal 37.4% [6 µM] | CAKI-1 renal 33.1% [6 µM] | CCRF-CEM leukemia 18.6% [6 µM] | MOLT-4 leukemia 16.9% [6 µM]

COc1ccc(C(=O)/C=C/c2cn(-c3ccccc3)nc2-c2cccc(Nc3ccnc4cc(Cl)ccc34)c2)cc1
inactive: HCT-15 colon 101% | HT29 colon 104% | SNB-75 CNS 99.5% | SNB-19 CNS 93.2% | U251 CNS 94.9% | PC-3 prostate 87.4% | SK-MEL-5 melanoma 88.4% | UACC-62 melanoma 89.9% | LOX IMVI melanoma 104% | SK-MEL-28 melanoma 95.3% | SN12C renal 89.8% | UO-31 renal 86.6% | TK-10 renal 120% | ACHN renal 103% | CAKI-1 renal 94.3% | A498 renal 94.8% | CCRF-CEM leukemia 48.3% | MOLT-4 leukemia 104%

Cc1ccc(S(=O)(=O)NC(CCC(=O)Nc2ccc(Cl)cc2)C(=O)Nc2ccc(Cl)cc2)cc1 (configuration not stated)
active: SNB-75 CNS -17.2% | UACC-62 melanoma 2.47% | LOX IMVI melanoma 6.06% | A498 renal -0.58% | CCRF-CEM leukemia 4.45%
inactive: HCT-15 colon 18.9% | HT29 colon 14.2% | SNB-19 CNS 14.1% | U251 CNS 12.5% | PC-3 prostate 17.8% | SK-MEL-5 melanoma 21.2% | SK-MEL-28 melanoma 64.3% | SN12C renal 39.8% | UO-31 renal 38.2% | TK-10 renal 25.7% | ACHN renal 30% | CAKI-1 renal 41.9% | MOLT-4 leukemia 10.7%

O=C(CI)NCCNc1cccc2c(S(=O)(=O)O)cccc12
inactive: HCT-15 colon 98.6% | HT29 colon 110% | SNB-75 CNS 96.9% | SNB-19 CNS 89.7% | U251 CNS 105% | PC-3 prostate 102% | SK-MEL-5 melanoma 99.6% | UACC-62 melanoma 89.5% | LOX IMVI melanoma 103% | SK-MEL-28 melanoma 106% | SN12C renal 94.7% | UO-31 renal 93.4% | TK-10 renal 111% | ACHN renal 107% | CAKI-1 renal 109% | A498 renal 92.7% | CCRF-CEM leukemia 100% | MOLT-4 leukemia 98.3%

CC1=C(C(=O)Nc2ccc(F)cc2)C(c2ccc(Cl)cc2)C2=C(CC(C)(C)CC2=O)N1 (configuration not stated)
inactive: HCT-15 colon 84.6% | HT29 colon 98% | SNB-75 CNS 66% | SNB-19 CNS 86% | U251 CNS 81.6% | PC-3 prostate 61.7% | SK-MEL-5 melanoma 75.9% | UACC-62 melanoma 77.4% | LOX IMVI melanoma 87.8% | SK-MEL-28 melanoma 82.6% | SN12C renal 86.7% | UO-31 renal 64% | TK-10 renal 113% | ACHN renal 94.4% | CAKI-1 renal 72.7% | A498 renal 54.4% | CCRF-CEM leukemia 78.8% | MOLT-4 leukemia 73.1%
